The structures appear in SMILES notation. The panel holds about 83,000 compounds, 20% with a hit somewhere; the sample as a whole holds those more often.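 Testing used 96-well plates and a 48-hour single-concentration exposure. Example: -40 means 40% of the starting cells died.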 Values without a mark were called inactive. Active and inactive are the calls of the source.

In this experiment the test system is OVCAR-5 ovarian. The experiment is described as follows: NCI-60 one-dose screen, 48 h (100 = growth as untreated, 0 = no growth, -100 = all killed). The conditions noted are these: 10 µM. As to the method: Growth inhibition of the OVCAR-5 human tumor cell line is measured as a screen for anti-cancer activity. Cells are grown in 96 well plates and exposed to the test compound for 48 hours. Compounds are tested at a single concentration, which is 10^-5 M for most compounds. The reported endpoint is percent growth (GI% or GIPRCNT), where numbers from 0 - 100% represent growth inhibition, and numbers from -100% - 0 represent cell death. For example, a value of 40 represents 60% growth inhibition. A value of 0 means no net growth occurred over the course of the experiment. A value of -40 indicates 40% of cells at the beginning of the experiment died by the end of the experiment. A value of -100 means all cells are dead at the end of the experiment.
NCI-60 Human Tumor Cell Lines Screen was performed using the standard one-dose NCI protocol, which is described in more detail at https://dtp.cancer.gov/discovery_development/nci-60/default.htm.
Compounds with GIPRCNT values below 10 were considered active. Activity score was based on GIPRCNT using the following formula: […]
Score is 0 for GIPRCNT values of 100 or above, 50 for GIPRCNT values of 0, and 100 for GIPRCNT values of -100.
Consider `Nc1cc(Br)c(-c2nn3c(CCC(=O)c4nc5ccccc5[nH]4)nnc3s2)c(Br)c1`, for which the growth was 122%.
Turning to `Nc1cc(-c2ccc(Cl)cc2)nn1-c1nc2ccccc2nc1Cc1ccccc1`, the growth is 95%.
As for `NC(=O)c1cccc(-n2ccc3cc(NC(=O)Nc4ccc(Cl)c(C(F)(F)F)c4)ccc32)n1`, the growth was 93.1%.
Under `C=CCSC(CC)(CC)C(=O)NC` stands 104%; under `COC1OC(COS(=O)OC)C(O)C(O)C1OS(=O)OC` (stereo not given), 90.5%; under `CCN(CC)CCNc1ccc(C)c2sc3cc(Cl)ccc3c(=O)c12`, 64.3%.
The value for `Fc1ccc(C(c2ccc(F)cc2)C(Cl)Cl)cc1` was 105%.
Under `COc1cc(-c2csc(NC(=O)Nc3ccc(Cl)c(C(F)(F)F)c3)n2)cc(OC)c1OC` stands 18.4%; under `NNC(=O)Oc1c(Cl)cc(Cl)cc1[N+](=O)[O-]`, 104%.
Turning to `CCN(CC)CC(=O)N(CC)c1ccc(C)c(Cl)c1`, the growth was 104%.
The value for `COc1cc(C2C(C#N)=C(N)Oc3cc(O)ccc32)cc(OC)c1OC` (stereo not given) was 35.5%; that for `CN(C)CCOc1ccc(-c2nc3sccn3c2-c2ccnc(S(C)(=O)=O)n2)cc1` was 107%; that for `CN(C)CCN(Cc1ccccc1)c1ccc2ccccc2n1` was 95%.
The value for `COc1ccc(-c2nn(-c3cccc(Cl)c3)cc2-c2c(C#N)c(=O)n3[nH]c(-c4ccc(C)cc4)nc3c2C#N)cc1` was 87%.
As for `CCOC(=O)c1cc(C(=O)c2cc(OC)c(OC)c(OC)c2)n2ccc(-c3cc[n+](CC(=O)c4cc(OC)c(OC)c(OC)c4)cc3)cc12`, the growth is 92.5%.
The value for `COc1cc2c(cc1OC)C(C(CCCCCC(CCC(C)C)C1NCCc3cc(OC)c(OC)cc31)CCC(C)C)NCC2` (stereo not given) was -100% (active); that for `COc1ccc(-c2csc(NC(=O)c3ccc(Cc4n[nH]c(=O)c5cccnc45)cc3)n2)cc1` was 95%; that for `CN(C)CCOc1cccc(-c2nc3sccn3c2-c2ccnc(S(C)(=O)=O)n2)c1` was 97.3%.
Take `O=C(N/N=C/c1c(Cl)cccc1Cl)c1ccccc1Nc1cccc(C(F)(F)F)c1`: the growth is 105%.
The value for `CN(C)CCCN1c2ccccc2CCc2ccc(Cl)cc21` was 77.5%.
The value for `CC(=O)N[C@H](C(=O)N[C@@H](CCCNC(=N)N)C(=O)N[C@@H](CCCCN)C(=O)N[C@@H](CCCNC(=N)N)C(=O)NC(C(=O)N[C@@H](CC(C)C)C(=O)N[C@@H](CCCNC(=N)N)C(=O)N[C@@]1(C)CCC/C=C\CCC[C@@](C)(C(=O)N[C@@H](CCCNC(=N)N)C(=O)N[C@@H](CCC(=O)O)C(=O)N[C@@H](CC(C)C)C(=O)N[C@H](C(=O)N[C@@H](CCC(=O)O)C(N)=O)C(C)C)NC(=O)[C@H](CCC(N)=O)NC(=O)[C@H](CC(C)C)NC(=O)[C@H](CC(C)C)NC1=O)[C@@H](C)O)C(C)C` (stereo not given in full) was 25.5%.
Under `O=C1CC(SC(=S)C2CCCC2=O)C(=O)N1` (stereo not given) stands 109%; under `COc1ccc2c(c1)C(=O)/C(=C/c1cccc(OCC(=O)c3ccc([N+](=O)[O-])cc3)c1)CO2`, 57.3%; under `CCOC(=O)C(C)(c1ccccc1)c1ccccc1`, 107%.
Regarding `COc1cc(C(=O)/C=C/c2c[nH]c3ccccc23)cc(OC)c1OC`, the growth is 55.7%.
As for `CCC(c1ccc(OC)cc1)C(CC)c1ccc(O)c(CN2CCN(C)CC2)c1` (stereo not given), the growth was 80.4%.
For the molecule `COc1ccc(C2CC(c3cc(OC)c(OC)c(OC)c3)=NN2)cc1` (stereo not given), the growth is 97.9%.
The value for `CCOC(=O)c1cc(C(=O)c2ccc(OC)c(OC)c2)n2ccncc12` was 124%.
As to `COc1ccc([C@H]2[C@H](C(=O)Nc3cccnc3)c3ccccc3C(=O)N2c2ccccc2)cc1`, the growth was 114%.
The value for `Cc1cc(NC(=O)c2ccc(C)c(Nc3nccc(-c4cccnc4)n3)c2)cc(-n2cnc(C)c2)c1` was 46%; that for `CCOC(=O)c1cocc1C(=O)O` was 105%; that for `CC(C)(C)c1ccc(S(=O)(=O)Oc2ccc(NC(=O)C3CCCCC3)cc2)cc1` was 85.1%.
For the molecule `C=C(NC(=O)C(=C)NC(=O)c1csc(C2=NC3c4csc(n4)C4NC(=O)c5csc(n5)C(C(C)(O)C(C)O)NC(=O)C5CSC(=N5)C(=CC)NC(=O)C(C(C)O)NC(=O)c5csc(n5)C3(CC2)NC(=O)C(C)NC(=O)C(=C)NC(=O)C(C)NC(=O)C(C(C)CC)NC2C=Cc3c(C(C)O)cc(nc3C2O)C(=O)OC4C)n1)C(N)=O` (stereo not given), the growth was 34%.
For `NS(=O)(=O)Oc1ccc2c(ccn2C(=O)C23CC4CC(CC(C4)C2)C3)c1`, the growth is 105%.
`COc1ccc(C(=O)CSc2nc(-c3cc(OC)ccc3OC)cc(-c3ccc(OC)cc3)c2C#N)cc1`: the growth was 85.8%.
Under `Cc1c[nH]c(=O)n(Cc2nnc(CCC(=O)c3nc4ccccc4[nH]3)o2)c1=O` stands 13.8%; under `O=c1oc2c(cc1-c1ccc(F)cc1)C(O)Oc1ccccc1-2` (stereo not given), 96.2%.
The value for `COc1cc2cc(Oc3ccc(NC(=O)Nc4ccc(C(F)(F)F)cc4)cc3)c(C)nc2cc1OC` was 92.9%; that for `O=C(/C=C/c1cccc(B(O)O)c1)c1cccc(B(O)O)c1` was -12% (active).
Take `CCOC(=O)c1cc(C(=O)c2ccc(F)cc2F)n2ccccc12`: the growth is 99.7%.

(Values after PubChem BioAssay (NCI).)
